This note sets out measurements from PubChem BioAssay (NCI).

Each structure is given as a SMILES string. Compounds without any hit were thinned out: in the full panel of roughly 83,000, 20% have a hit.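 Activity criterion: percent growth below 10, measured after cells in 96-well plates were exposed to a single compound concentration for 48 hours.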 Unmarked numbers belong to inactive results. Active and inactive are the calls of the source.

Among the test systems are SR leukemia; OVCAR-8 ovarian; OVCAR-5 ovarian; OVCAR-4 ovarian; SK-OV-3 ovarian; IGROV1 ovarian; HS 578T breast; T-47D breast; BT-549 breast; MDA-MB-435 melanoma; SW-620 colon; MCF7 breast; HCT-116 colon; HCC-2998 colon; KM12 colon; OVCAR-3 ovarian; NCI/ADR-RES ovarian; RPMI-8226 leukemia.
Holding throughout (experiment): NCI-60 one-dose screen, 48 h (100 = growth as untreated, 0 = no growth, -100 = all killed)
Holding throughout (conditions): 10 µM unless noted

For `CC(C)=CC(=O)N[C@H]1CC[C@]2(C)C3CC[C@]4(C)C(C(C)N(C)C)=CCC4C3CCC2[C@H]1O` (stereo not given in full), the growth in the experiment with SR leukemia is 30.2%; with OVCAR-8 ovarian, 77.6%; with OVCAR-5 ovarian, 101%; in the experiment with OVCAR-4 ovarian it was 7.83% (active); in the experiment with SK-OV-3 ovarian, 115%; in the experiment with IGROV1 ovarian, 51.3%. Besides, the growth with HS 578T breast is 57.1%; with T-47D breast it was 38.6%; in the experiment on BT-549 breast, 54.4%; in the experiment on MDA-MB-435 melanoma, -33.8% (active); with SW-620 colon, -23.5% (active); with MCF7 breast, 11.4%. Also, the growth in the experiment on HCT-116 colon is 2.25% (active); with HCC-2998 colon, 35.8%; in the experiment on KM12 colon, 23.2%.

With `CCOc1ccc(/C=C/C(=O)c2cccc(OCCCOc3cccc(C(=O)/C=C/c4ccc(OCC)cc4)c3)c2)cc1`, the growth in the experiment with SR leukemia is 90.1%; in the experiment on OVCAR-8 ovarian it was 85.9%; with OVCAR-5 ovarian, 107%; in the experiment with OVCAR-4 ovarian, 69.1%; in the experiment on SK-OV-3 ovarian, 103%; with IGROV1 ovarian, 78.7%. For the same compound, the growth with OVCAR-3 ovarian was 85.5%; with HS 578T breast, 90.2%; in the experiment with NCI/ADR-RES ovarian it was 86.5%; in the experiment with BT-549 breast, 92.1%; in the experiment with MDA-MB-435 melanoma it was 79.7%; with SW-620 colon it was 98%. Further, the growth in the experiment on MCF7 breast was 84.5%; in the experiment with HCT-116 colon, 81.7%; in the experiment with KM12 colon, 93%.

`NCCCNc1nc2ccccc2c2c(=O)c3cc(Cl)ccc3sc12`: the growth in the experiment on SR leukemia is -44.3% (active); in the experiment on OVCAR-8 ovarian, -48.4% (active); in the experiment on OVCAR-5 ovarian it was -11.5% (active); with OVCAR-4 ovarian it was 33.4%; with SK-OV-3 ovarian, 77.6%; with IGROV1 ovarian, -1.46% (active). For the same compound, the growth in the experiment on OVCAR-3 ovarian was -60% (active); with HS 578T breast, 43%; with NCI/ADR-RES ovarian it was -4.11% (active); in the experiment on T-47D breast, -6.77% (active); with BT-549 breast, 83%; with MDA-MB-435 melanoma it was -71.1% (active). In addition, the growth is -90.6% (active) in the experiment on SW-620 colon; -75.4% (active) in the experiment with MCF7 breast; -92.5% (active) in the experiment on HCT-116 colon; -75.6% (active) with HCC-2998 colon; -67.4% (active) with KM12 colon.

As for `CCCn1c(=S)sc2c(NNC(C)=O)nc(C)nc21`, the growth in the experiment on SR leukemia was 158%; in the experiment on OVCAR-8 ovarian it was 102%; with OVCAR-5 ovarian, 98%; with OVCAR-4 ovarian, 101%; in the experiment with SK-OV-3 ovarian, 99.9%; in the experiment on IGROV1 ovarian it was 37.1%. For the same compound, the growth with OVCAR-3 ovarian was 118%; with HS 578T breast, 97.7%; in the experiment with NCI/ADR-RES ovarian it was 101%; with T-47D breast it was 78.9%; with BT-549 breast, 110%; with MDA-MB-435 melanoma, 115%. Further, the growth in the experiment with SW-620 colon is 101%; with MCF7 breast it was 95.9%; in the experiment on HCT-116 colon it was 95.3%; in the experiment with HCC-2998 colon, 94.8%; with KM12 colon it was 97%.

Take `CNC(=O)c1cc(Oc2ccc3c(c2)sc2nc(-c4cc(C(F)(F)F)cc(C(F)(F)F)c4)cn23)ccn1`: the growth in the experiment with SR leukemia is 34%; with OVCAR-8 ovarian it was 36.1%; with OVCAR-5 ovarian it was 91.4%; in the experiment with OVCAR-4 ovarian it was 24.8%; with SK-OV-3 ovarian, 46.7%; with IGROV1 ovarian, 74.1%. The growth with OVCAR-3 ovarian was 68.3%; with HS 578T breast, 49.4%; in the experiment on NCI/ADR-RES ovarian, 68.3%; with T-47D breast, 30.6%; with BT-549 breast it was 52.9%; in the experiment with MDA-MB-435 melanoma, 60.8%. The growth in the experiment on SW-620 colon is 64.9%; in the experiment on MCF7 breast it was 51.1%; in the experiment with HCC-2998 colon, 74.3%; in the experiment with KM12 colon, 69.5%.

Regarding `O=S(=O)(Nc1ccc2ccccc2c1)c1ccc(-c2cnc(C3CC3)o2)cc1`, the growth is 16.5% with SR leukemia; 24.6% in the experiment with OVCAR-8 ovarian; 48% with OVCAR-5 ovarian; 70.4% in the experiment on OVCAR-4 ovarian; 32.7% with SK-OV-3 ovarian; 39.1% with IGROV1 ovarian. The growth was 13.4% with HS 578T breast; 9.69% (active) in the experiment on NCI/ADR-RES ovarian; 29.8% with T-47D breast; 62.6% in the experiment with BT-549 breast; -30.2% (active) in the experiment on MDA-MB-435 melanoma; 24.3% with SW-620 colon. The growth in the experiment on MCF7 breast was 22.1%; in the experiment on HCT-116 colon it was 25.4%; in the experiment on HCC-2998 colon, 64.3%; with KM12 colon it was 24.7%.

Consider `COc1ccc(/C=C2\c3cc(OC)c(OC)c(OC)c3CC[C@@H]2O)cc1F`, for which the growth is 3.9% (active) with SR leukemia; 25.4% in the experiment on OVCAR-8 ovarian; 76.2% with OVCAR-5 ovarian; 57% in the experiment on OVCAR-4 ovarian; 22.4% with SK-OV-3 ovarian; 4.82% (active) in the experiment on OVCAR-3 ovarian. The growth with HS 578T breast was 37.3%; with NCI/ADR-RES ovarian, 8.8% (active); with T-47D breast, 43.6%; in the experiment with BT-549 breast it was 23%; in the experiment with MDA-MB-435 melanoma, -35.6% (active); with SW-620 colon, 28%. Moreover, the growth with MCF7 breast was 18.4%; with HCT-116 colon, 8.9% (active); with HCC-2998 colon, 35.7%; with KM12 colon, 22.9%.

Regarding `C=CCN=c1sc(-c2ccc3ccccc3c2)cn1NC(=O)c1cc2ccc1CCc1ccc(cc1)CC2`, the growth is 39.1% with SR leukemia; 25.8% with RPMI-8226 leukemia; 65.5% in the experiment on OVCAR-8 ovarian; 103% in the experiment with OVCAR-5 ovarian; 81.3% in the experiment on IGROV1 ovarian; 53.2% in the experiment with OVCAR-3 ovarian. The growth was 58.7% with HS 578T breast; 67.2% in the experiment on NCI/ADR-RES ovarian; 20.8% in the experiment on T-47D breast; 53.9% in the experiment with BT-549 breast; 67.5% with MDA-MB-435 melanoma; 72.9% in the experiment with SW-620 colon. Moreover, the growth in the experiment on MCF7 breast is 35.9%; in the experiment with HCT-116 colon, 27.1%; with HCC-2998 colon, 89.1%; with KM12 colon, 56.6%.

`CC1(C)CC[C@]2(CO)CC[C@]3(C)[C@](O)([C@H](O)C[C@@H]4[C@@]5(C)CCCNC(C)(C)[C@@H]5CC[C@]43C)[C@@H]2C1`: the growth in the experiment with SR leukemia is 3.98% (active); in the experiment on OVCAR-8 ovarian, 101%; in the experiment with OVCAR-5 ovarian, 106%; in the experiment on OVCAR-4 ovarian, 96.2%; with SK-OV-3 ovarian, 98.2%; in the experiment with IGROV1 ovarian it was 102%. Moreover, the growth in the experiment on OVCAR-3 ovarian was 101%; in the experiment on HS 578T breast, 98.9%; in the experiment with NCI/ADR-RES ovarian, 100%; in the experiment on T-47D breast it was 84.3%; in the experiment with BT-549 breast, 98.8%; in the experiment with MDA-MB-435 melanoma, 93.2%. The growth was 99.6% in the experiment on SW-620 colon; 91.7% with MCF7 breast; 71.3% with HCT-116 colon; 58.4% in the experiment with HCC-2998 colon; 95% with KM12 colon.
